Records with an inconclusive call do not appear. The source made the active and inactive calls. Calls come from the whole dose curve; as a rule, active = well fitted inhibition curve with a large enough effect; inconclusive = small, poorly fitted or top-dose-only effect; inactive = no such curve, though single readings can be large or run the other way.
Target: RecQ-like DNA helicase BLM (Homo sapiens) (UniProt P54132)
Assay: qHTS for Inhibitors of Bloom's syndrome helicase (BLM): Helicase DNA unwinding fluorescent orthogonal confirmatory assay for SAR
Conditions: fluorescence, orthogonal confirmation
Source text: Human RecQ DNA helicases participate in maintenance of genome stability and DNA repair. While other types of helicases have been explored as targets for drug development, members of the RecQ family have remained less well characterized. Mutations of the Bloom helicase gene have been associated with the rare human genetic disease called Bloom syndrome. […] Moreover, identified inhibitors can be used in cells and animal models to examine the consequences of inhibition on the survival of cancer cells where it has been shown that BLM plays an important role.
A fluorescence-based, biochemical assay in 1536 well format was developed to evaluate inhibition of BLM DNA unwinding activity. This assay was used to screen the MLPCN library. The resulting compounds were subjected to orthogonal and secondary biochemical assays to triage the initial hits, to classify compounds based on mode of action and to derive structure activity relationships (SARs) of candidate effectors. The data herein is the result of the Helicase DNA unwinding fluorescent orthogonal confirmatory assay. This fluorescent-based assay employs a purified BLM enzyme and utilizes gel electrophoresis to monitor the helicase-mediated unwinding of a fluorescently-labeled DNA substrate. For this assay decrease in the single-stranded DNA product band on the gel = inhibition of the BLM helicase activity. Inhibition is the desired outcome for this assay.
NIH Chemical Genomics Center [NCGC]
NIH Molecular Libraries Probe Centers Network [MLPCN]
Assay Submitter (PI): Opher Gileadi, Structural Genomics Consortium, University of Oxford, UK
Unwinding assay for the BLM helicase was carried out in a reaction buffer containing 50 mM Tris-HCl pH 7.5, 50mM NaCl, 2mM MgCl2, 2mM ATP, 1mM DTT, and 0.1 mg/ml BSA. Optimal substrate and enzyme concentrations as well as reaction times were determined experimentally. All reactions were performed at room temperature and terminated by the addition of loading buffer containing 20mM EDTA and 2.5% bromophenol blue. […] Substrate and product bands were quantified using ImageJ. […]

Sequence of RecQ-like DNA helicase BLM (Homo sapiens) (P54132 whole entry, looked up): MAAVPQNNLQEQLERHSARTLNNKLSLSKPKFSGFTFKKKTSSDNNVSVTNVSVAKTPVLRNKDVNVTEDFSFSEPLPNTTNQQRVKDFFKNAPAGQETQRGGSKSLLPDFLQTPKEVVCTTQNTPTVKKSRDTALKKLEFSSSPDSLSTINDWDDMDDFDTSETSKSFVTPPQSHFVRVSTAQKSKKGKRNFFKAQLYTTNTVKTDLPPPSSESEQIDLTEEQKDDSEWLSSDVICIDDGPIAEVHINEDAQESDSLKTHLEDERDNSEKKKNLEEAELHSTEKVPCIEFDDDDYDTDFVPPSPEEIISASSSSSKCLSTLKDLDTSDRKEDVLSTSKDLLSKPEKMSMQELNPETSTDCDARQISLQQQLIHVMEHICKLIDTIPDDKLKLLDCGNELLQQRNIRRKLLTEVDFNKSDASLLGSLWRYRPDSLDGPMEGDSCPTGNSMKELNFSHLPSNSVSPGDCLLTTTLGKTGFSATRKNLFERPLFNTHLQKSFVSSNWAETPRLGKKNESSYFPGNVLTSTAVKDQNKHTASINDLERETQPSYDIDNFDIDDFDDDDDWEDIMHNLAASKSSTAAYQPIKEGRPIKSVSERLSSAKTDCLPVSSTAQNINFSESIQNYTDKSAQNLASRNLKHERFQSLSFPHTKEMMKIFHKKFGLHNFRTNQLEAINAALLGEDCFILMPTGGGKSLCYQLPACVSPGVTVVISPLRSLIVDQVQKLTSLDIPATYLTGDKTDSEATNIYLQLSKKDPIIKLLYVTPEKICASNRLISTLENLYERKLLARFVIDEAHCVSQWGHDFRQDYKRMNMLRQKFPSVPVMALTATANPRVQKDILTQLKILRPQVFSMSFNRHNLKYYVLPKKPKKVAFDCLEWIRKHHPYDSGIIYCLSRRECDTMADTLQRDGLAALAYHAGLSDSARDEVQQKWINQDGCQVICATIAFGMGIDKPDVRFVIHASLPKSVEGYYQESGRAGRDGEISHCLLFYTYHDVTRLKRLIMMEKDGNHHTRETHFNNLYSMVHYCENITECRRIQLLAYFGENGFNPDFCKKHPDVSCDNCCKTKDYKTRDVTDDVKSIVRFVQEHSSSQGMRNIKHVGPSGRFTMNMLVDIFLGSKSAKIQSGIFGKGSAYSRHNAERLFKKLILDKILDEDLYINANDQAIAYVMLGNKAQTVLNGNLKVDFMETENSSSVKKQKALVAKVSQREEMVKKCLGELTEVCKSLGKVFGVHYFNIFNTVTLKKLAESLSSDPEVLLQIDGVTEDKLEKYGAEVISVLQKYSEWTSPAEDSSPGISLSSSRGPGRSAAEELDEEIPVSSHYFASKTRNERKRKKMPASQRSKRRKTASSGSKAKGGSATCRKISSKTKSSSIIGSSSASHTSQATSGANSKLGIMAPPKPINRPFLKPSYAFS

Compound | Potency
N#Cc1ccc(NC(=O)Nc2nnc(-c3ccncc3)s2)cc1C(F)(F)F | 5620 nM (active)
N#Cc1ccc(NC(=O)Nc2nnc(-c3ccncc3)s2)cc1Cl | 1580 nM (active)
N#Cc1ccc(NC(=O)Nc2nnc(-c3ccncc3)s2)cc1Br | 1120 nM (active)
